Source: PubChem BioAssay
L3MBTL1 block = inhibitors of human L3MBTL1; Q9Y468; AlphaScreen L3MBTL1–H3K9me1 peptide binding; Potency, µM (top dose mostly 57.1 µM), for the others: at the top dose activity, negative = inhibition, most hits filed as inhibitors; hit rate 0.66% among 230,000; further: on the % scale 0 is the no-effect control and ±100 the full control effect; nearly all actives have a fitted effect of over 60% in size
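L3MBTL1 50 nM + b-AHA-H3(1-15)K9me1 75 nM, 30 min RT; compound added, 30 min RT; streptavidin donor/Ni-chelate acceptor beads 10 ug/mL each final, 30 min RT dark; AlphaScreen read.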
Pol beta inh = inhibitors of human DNA polymerase beta; hit rate 1.3% among 340,000; AID 485314; P06746; Potency, µM (titrated, usually from 114 µM), for inactives: at the highest dose activity change, negative = inhibition, usual class: inhibitors; Pol beta primer extension/strand displacement, fluorescence kinetic; further: on the % scale 0 is the no-effect control and ±100 the full control effect
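Pol beta (10 nM) was preincubated with compound for 15 min at room temperature. The reaction was then started with 50 nM substrate and read immediately and after a further 10 min at room temperature.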
Pol kappa inh = inhibitors of human DNA polymerase kappa; purified Pol kappa, fluorescent DNA synthesis assay, 10 min; Potency, µM (highest dose often 107 µM), for inactives: top-dose activity, negative = inhibition, most hits filed as inhibitors; hit rate 0.53% among 400,000; AID 588579; further: on the % scale 0 is the no-effect control and ±100 the full control effect
Target sequence (Q9UBT6 whole entry, looked up): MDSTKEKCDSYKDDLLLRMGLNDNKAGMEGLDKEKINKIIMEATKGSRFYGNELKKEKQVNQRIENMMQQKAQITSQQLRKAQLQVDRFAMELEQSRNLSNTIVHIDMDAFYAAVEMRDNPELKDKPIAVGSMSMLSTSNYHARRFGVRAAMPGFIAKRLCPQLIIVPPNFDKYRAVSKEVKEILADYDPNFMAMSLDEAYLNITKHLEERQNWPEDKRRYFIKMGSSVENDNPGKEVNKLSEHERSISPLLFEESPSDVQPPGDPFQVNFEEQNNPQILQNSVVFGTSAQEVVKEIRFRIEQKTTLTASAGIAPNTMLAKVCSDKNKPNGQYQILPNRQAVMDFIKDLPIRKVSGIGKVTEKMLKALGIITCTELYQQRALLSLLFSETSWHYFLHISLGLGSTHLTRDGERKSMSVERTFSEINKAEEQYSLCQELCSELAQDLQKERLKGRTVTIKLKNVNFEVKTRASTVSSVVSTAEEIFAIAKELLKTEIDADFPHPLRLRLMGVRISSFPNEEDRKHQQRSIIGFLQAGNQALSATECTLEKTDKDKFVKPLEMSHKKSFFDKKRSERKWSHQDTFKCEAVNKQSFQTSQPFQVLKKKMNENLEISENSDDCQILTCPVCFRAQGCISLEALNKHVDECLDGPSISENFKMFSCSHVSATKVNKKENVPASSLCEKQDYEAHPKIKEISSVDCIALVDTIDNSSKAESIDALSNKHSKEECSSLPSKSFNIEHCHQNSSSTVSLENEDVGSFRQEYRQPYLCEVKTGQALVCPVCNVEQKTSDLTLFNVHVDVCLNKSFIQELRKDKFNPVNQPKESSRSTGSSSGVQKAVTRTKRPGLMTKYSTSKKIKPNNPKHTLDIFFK
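Activity was followed as the change in fluorescence between reads at 0 and 10 min after starting the reaction with 50 nM substrate. Beforehand, 10 nM polymerase had been preincubated with compound for 15 min at room temperature.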
Pol eta inh = blocks human DNA polymerase eta activity; Q9Y253; recombinant Pol eta, fluorescent DNA replication assay; Potency, µM (doses to about 114 µM), without a hit: at the top dose activity change, negative = inhibition, usual class: inhibitors; hit rate 1.2% among 390,000; further: on the % scale 0 is the no-effect control and ±100 the full control effect
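Pol eta (10 nM) was preincubated with compounds for 15 min at room temperature, after which fluorescent replication substrate (50 nM final) was added to start the reaction. Fluorescence was read kinetically at 0 and 10 min.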
POLI inh = inhibitors of human DNA polymerase iota; Potency, µM (doses to about 115 µM), for the others: at the highest dose activity, negative = inhibition, hits mostly inhibitors; hit rate 1% among 390,000; Pol iota fluorescent replication assay, 10 min; Q9UNA4
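Fluorescent replication assay read twice, at 0 min and 10 min after adding 50 nM (final) substrate. Enzyme (10 nM) and compounds were first incubated 15 min at room temperature; enzyme-free buffer wells were negative controls.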
An asterisk follows results filed as active; ? = inconclusive; · = no result shown; [ ] = dose if it differs, or a comment. The list is not random: actives were taken first. Their share in the collection is about 2.4%. The call rests on the fitted dose curve; in most records, active means well fitted curve in the direction sought with a large enough effect; inconclusive means small, poorly fitted or top-dose-only effect, or another doubt; inactive means no such curve, though single readings can be large; an effect the other way counts as inactive or inconclusive. Potency means the concentration at half of the fitted maximal effect.

SMILES | L3MBTL1 block | Pol beta inh | Pol kappa inh | Pol eta inh | POLI inh
CN(C)C1C(=O)C(C(N)=O)C(=O)C2(O)C(=O)C3C(=O)c4c(O)ccc(Cl)c4C(O)C3CC12 (configuration not stated) | · | · | 35µM* | · | ·
O=C(NCc1ccccc1)c1cccc(COc2ccc3c(c2)CCC3)c1 | 13% | -26% | -10% | -13% | 12%
O=C(Nc1nnc(N2CCCCCC2)s1)Nc1ccccc1C(F)(F)F | · | -1% | -2% | · | 42%
COc1cc(/C=C2\C(=N)N3N=CSC3=NC2=O)cc(Br)c1OC(=O)c1ccco1 | -7% | ? | -14% | 79µM* | ?
CCOC(=O)c1c(NC(=O)CSc2nnc(C)s2)sc2c1CCN(C)C2 | 5%[11.4 µM] | 2% | -27% | ? | 11µM*
Cc1ccccc1CCNC(=O)c1ccc(Cn2c(=O)c3cccn3c3cccnc32)cc1 | · | ? | 3% | 89µM* | ?
CC(=O)C1=C(c2ccccc2)NC(=S)NC1c1cc(Cl)c(OC(C)C)c(Cl)c1 (configuration not stated) | -8% | 1% | -15% | -27% | 6%
O=C(COC(=O)c1ccco1)Nc1nc2c(F)c(F)c(F)cc2s1 | · | 50µM* | -20% | ? | ?
Cc1[nH]c(=O)c(C#N)c2c1CCCC2 | -12% | -18% | -3% | 0% | 11%
COc1cc(C2C(C#N)=C(N)Oc3n[nH]c(C)c32)cc2c1OCO2 (configuration not stated) | -1% | ? | ? | 16µM* | ?
COc1cccc2c1Oc1ncccc1N(c1ccc(C(=O)NCc3cccc(C)c3)s1)C2 | · | 27% | ? | -13% | 89µM*
Cc1nc(N2CCN(C(=O)c3ccco3)CC2)c(C#N)c2c1CCCC2 | · | 1% | -13% | -11% | 80%
CCc1ccccc1NC(=O)c1sc2nc3n(c(=O)c2c1C)CCC3 | · | -17% | -20% | -9% | -7%
CCCCn1c(N)c(N(CC(C)C)C(=O)c2oc3ccc(Br)cc3c2C)c(=O)[nH]c1=O | -10% | · | -9% | 79µM* | ?
CC(=O)NC(Cc1ccc([N+](=O)[O-])cc1)C(=O)NCC(N)C(=O)c1ccccc1 (configuration not stated) | · | · | -8% | · | -10%
O=S(=O)(Nc1ccccc1)c1ccc(-c2cnc(C3CC3)o2)cc1 | · | 5% | 8% | -13% | 79µM*
Cc1nn(-c2ccc(N3CCCCC3)nn2)c(C)c1CCC(=O)NCc1ccc(OC(C)C)cc1 | · | 44% | 0% | 12% | 5%
CCCN(CCC)CCCNC(=O)c1cc2c(-c3ccc(OC)c(OC)c3)nn(C)c2s1 | · | 40µM* | ? | ? | ?
CCOc1ccc(NC(=O)CC2Nc3ccccc3NC2=O)cc1 (configuration not stated) | -5% | -7% | -8% | -11% | 33%
COc1ccc(-c2noc(CSc3nc(N)cc(=O)[nH]3)n2)cc1OC | · | -28% | -1%[60.1 µM] | 1% | 1%
NC(=O)CC(NC(=O)Cc1ccc(Br)cc1)c1ccc(NC2CCN(Cc3ccccc3)CC2)c([N+](=O)[O-])c1 (configuration not stated) | 1% | 45µM* | 12% | -11% | 1%
COCCSc1nnc(NC(=O)Cc2cccs2)s1 | 25% | -39% | 0% | ? | ?
CCOc1ccc(-c2nn(-c3ccccc3)cc2C2NC(=O)NC(C)=C2C(=O)OC(C)C)cc1C (configuration not stated) | · | ? | -22% | ? | -6%
O=S(=O)(c1ccc(Cl)cc1)c1nnn2c1nc(NC1CCCCC1)c1sccc12 | · | 32µM* | -19% | -29% | 6%
Cc1cc(CNCCN(C)C)c(C)n1-c1cc(S(=O)(=O)N2CCOCC2)ccc1N1CCCC1 | · | · | 4% | -3% | 19%
FC(F)(F)Oc1ccc2c(c1)NC(c1ccncc1)=NC(c1cccs1)=N2 | · | -10% | -24% | -17% | -14%
COc1ccc(-n2c(C)c3c(OC)cccc(=O)c3c2C)cc1 | 2% | 7% | -8% | ? | 22%
CC1=C(C(=O)O)N2C(=O)C(NC(=O)c3c(F)cccc3F)C2SC1 (configuration not stated) | 4% | · | -13% | -2% | -6%
